# Most compounds without a hit are left out; they make up all but 5.2% or so of the library.
# Tau ThT inhib – blocks human tau fibril formation measured by thioflavin T; hit rate 2.1% among 270,000; recombinant tau K18 P301L, heparin-induced fibrillization, ThT fluorescence; P10636; Potency, µM (doses to about 57.4 µM), for inactives: at the highest dose activity, negative = inhibition, usual class: inhibitors; also: potency is read from the fitted curve at half-maximal effect; nearly all actives have a fitted effect of over 55% in size
# Target sequence (P10636 561-689 P618L limits assumed): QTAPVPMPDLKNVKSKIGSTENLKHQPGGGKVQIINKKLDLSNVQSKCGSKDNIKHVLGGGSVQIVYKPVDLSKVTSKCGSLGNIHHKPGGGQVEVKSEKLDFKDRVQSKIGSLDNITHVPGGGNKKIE
#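 Aggregation was driven by heparin (20 uM final) acting on recombinant tau […] bearing P301L in 100 mM sodium acetate pH 7; fibrils were detected with Thioflavin T.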
# Tau fibril FP – tau fibrillization inhibition (FP); P10636; K18 P301L tau heparin fibrillization, Alexa594 FP, 6 h; Potency, µM (highest dose often 57.7 µM), for the others: at the top dose activity, negative = inhibition, most hits filed as inhibitors; hit rate 0.39% among 280,000; AID 1468; also: potency is read from the fitted curve at half-maximal effect; nearly all actives have a fitted effect of over 55% in size
#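 Read-out: fluorescence polarization of Alexa 594-labeled tau (0.24 uM), 555 nm excitation, 632 nm emission. Mixtures held 15 uM unlabeled K18 P301L, compound and 20 uM heparin, pH 7 acetate buffer, incubated 6 hr at 37 C.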
# Sfp inh – inhibitors of Bacillus subtilis Sfp phosphopantetheinyl transferase. Q9F4F7. Biochemical Sfp PPTase activity, qHTS. Potency, µM, for inactives: largest response in the series, negative = inhibition, most hits filed as inhibitors. hit rate 3.5% among 310,000. AID 1490;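 also: the enzyme is Sfp with the accession as filed and its product quenches rhodamine fluorescence; potency is read from the fitted curve at half-maximal effect; 0% = enzyme reaction without inhibitor and -100% = no enzyme wells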
#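 After 15 min at room temperature with compound, 15 nM Sfp received 5 uM rhodamine-CoA plus 12.5 uM BHQ-2-ybbR (50 mM Hepes pH 7.6, 10 mM MgCl2). Rate came from the fluorescence difference over 30 min, ex 525/em 598 nm.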
# FBPA coupling cs – inhibits coupling enzyme system, counter-screen for aldolase hits; activity change, negative = inhibition, % at 58.2 µM, hits read low; hit rate 0.67% among 290,000; coupling enzyme system counterscreen, AmpLite Red fluorescence; AID 2472; in the data active = activity change below about -30%
#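 Activity here indicates interference with the coupling reaction, not aldolase inhibition. Compounds at 57.5 uM final met coupling enzymes for 10 min at RT; substrate and AmpLite Red detection followed, with a 525/598 nm fluorescence read after 20 min.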
# Tau fluor cs – counter-screen for tau fibril formation inhibitors; tau K18 P301L Alexa594 fluorescence, heparin fibrillization; Potency, µM (titrated, usually from 57.7 µM), for inactives: at the highest dose activity change, negative = decrease; hit rate 0.93% among 280,000; AID 1463; also: potency is read from the fitted curve at half-maximal effect; nearly all actives have a fitted effect of over 55% in size
#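 Human tau K18 P301L (15 uM unlabeled, 0.24 uM Alexa 594-labeled) in 100 mM sodium acetate pH 7 with 20 uM heparin, 6 hr at 37 C. ThT 30 uM added, 1 hr ambient; Alexa 594 FP and total fluorescence read at 555/632 nm.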
# Active calls of the source: *; ? = inconclusive; . = no result given; [ ] = dose if it differs, or a comment. Unless noted, calls follow the shape of the dose curve; as a rule, active = well fitted curve in the direction sought with a large enough effect; inconclusive = small, poorly fitted or top-dose-only effect, or another doubt; inactive = no such curve, though single readings can be large; an effect the other way counts as inactive or inconclusive. Unless noted, % is scaled to controls: 0 for no effect and ±100 for the full control effect.
SMILES,Tau ThT inhib,Tau fibril FP,Sfp inh,FBPA coupling cs,Tau fluor cs
COc1ccc(-c2nsc(NC(=O)COc3ccc(C)c(C)c3)n2)cc1,-5.8%,-14.1%,.,.,?
CCN(CC)C(=O)c1sc2c(c1C)c(=O)n(-c1ccc(C)c(C)c1)c(=O)n2Cc1cc(=O)n2ccccc2n1,2.4%,-5.8%,.,.,-4.8%
CC(=O)c1ccc2c(c1)C1C=CCC1C(c1ccncc1)N2 (centres undefined),14.1µM*,?,-27.6%,-31.9*,?
Cc1[nH]c2ccccc2c1/C=N/NC(=O)CCC(=O)NCc1ccccc1,?,9.0%,1.6%,-20.9,?
N#Cc1ccc(-c2csc(NC3=NCCCCC3)n2)cc1,6.1%,-0.8%,-11.0%,-0.8,-2.0%
CCCc1[nH]nc2c1C(c1ccc(OC)c(CSC3=NCCS3)c1)C(C#N)=C(N)O2 (centres undefined),-14.0%,10.1%,79.4µM*,-40.7*,-23.9%
CN(C)CCN1C(=O)c2oc3ccc(F)cc3c(=O)c2C1c1ccncc1 (centres undefined),-11.2%,-12.7%,2.4%,-0.8,-12.3%
COc1cccc(C(=O)Oc2ccc(/C=N/NC(=O)c3ccncc3)cc2OC)c1,.,.,-2.3%,1.6,.
CN(/N=C/c1ccc(O)cc1O)c1nc(-c2ccccc2)cc(-c2ccccc2)n1,?,?,31.8%,-2.7,14.1µM*[quencher]
CC(=O)NC1[C@H]([C@H](O)[C@H](O)CO)OC(C(=O)O)=C[C@H]1N=C(N)N (some centres undefined),.,.,7.2%,.,.
COc1ccc(CN2CCN(Cc3c[nH]c4ccccc34)CC2)cc1,.,.,50.1µM*,-1.5,.
C/C(=N\NC(=S)Nc1cccc(C)c1)c1ccco1,-0.7%,5.3%,9.4%,3.1,7.2%
COc1ccc(C(=O)Nc2cc(C(=O)c3ccccc3)c(C)oc2=O)cc1,?,?,10µM*,-3.5,-10.9%
COC(=O)N[C@@H](c1ccc(Br)cc1)C(C(=O)OC)C(=O)OC,-7.6%,-7.4%,-14.5%,1.6,-10.9%
CCCCCc1ccc(OCCCC[n+]2ccc(C)cc2)c(CCCCC)c1,?,-2.4%,50.1µM*,-6.3,-15.3%
COCCn1c(SCC(=O)Nc2ccc(F)c(Cl)c2)nc2c(oc3ccccc32)c1=O,-10.9%,?,.,.,-22.0%
CCN1CCN(CCOc2ccc(Br)cc2C)CC1,-2.7%,-2.4%,50.1µM*,0.5,-2.5%
CCN(/C=N/c1sc2c(c1C#N)CCCCC2)CC,?,?,-10.5%,1.9,-21.9%
CC(C)(C)NC[C@H](O)CSc1nc(-c2ccc(C(N)=O)s2)cs1,.,.,16.3%,.,.
COc1ccc(C2NC(=O)N(C)C3=C2C(=O)N(c2cccc(C(=O)O)c2)C3)cc1 (centres undefined),3.4%,4.4%,.,.,3.5%
O=[N+]([O-])c1ccccc1NCCOc1ccccc1,?,?,-7.0%,0.6,-19.8%
CC(C)(C)c1ccc(-c2csc(NNC3=NCCCCC3)n2)cc1,15.8µM*,?,50.1µM*,-0.6,?
CCOC(=O)Cc1csc(SCn2nnc3ccccc3c2=O)n1,-11.4%,5.2%,-5.1%,-1.6,-8.0%
COc1ccc(C2C=C3CNS(=O)(=O)C3CC2OC(=O)c2cccc(C)c2)cc1 (centres undefined),.,.,9.2%,-3.0,.
Cc1noc(C)c1COC(=O)CCCc1c[nH]c2ccccc12,-15.5%,19.4%,50.1µM*,2.1,-11.9%
SMILES,Tau ThT inhib,Tau fibril FP,Sfp inh,FBPA coupling cs,Tau fluor cs
O=C1CSC(=S)N1/N=C/c1ccc(O)c(O)c1O,3.55µM*,7.08µM*,3.16µM*,-59.1*,?
CC(=O)c1cccc(NCC(=O)c2ccc(C)c([N+](=O)[O-])c2)c1,.,.,17.8µM*,9.7,.
COc1cc(/C=C(\C#N)C(=O)c2ccc(O)c(O)c2)cc(I)c1O,8.91µM*,3.0%,.,.,?
CC(=O)Nc1ccc(S(=O)(=O)NNC(=S)NCC2CCCO2)cc1 (centres undefined),.,.,56.2µM*,0.1,.
COc1cc(NC(=O)c2ccccc2)c(OC)cc1NC(=O)CSc1[nH]c(=O)cc(C)c1C#N,.,.,-6.9%,4.0,.
Cc1cc(C)c(S(=O)(=O)NCC(c2ccc(N(C)C)cc2)N2CCc3ccccc32)c(C)c1 (centres undefined),?,6.7%,.,.,?
Fc1ccccc1CSc1ncnc2c1oc1ccccc12,?,-6.5%,-14.7%,0.8,-14.4%
Clc1ccc(Nc2ccc(NCc3ccccc3)nn2)cc1,?,13.5%,-18.4%,-3.4,12.6µM*[quencher]
CN(C)C(=O)c1ccc2c(c1)N(CC(=O)NCc1ccc(F)cc1)C(=O)C1CCCCN21 (centres undefined),-1.5%,-3.4%,.,.,-0.2%
COc1ccc(Cl)cc1NC(=O)c1cc(-c2ccc3c(c2)OCO3)on1,-12.8%,1.4%,.,.,-6.7%
COC/C=C/C1=CC2=CC(=O)C(C)(OC(=O)CCc3ccccc3)C(=O)C2=CO1 (centres undefined),-7.7%,-5.5%,5.0%,1.7,-8.7%
COc1ccc(N2CCN(C(=O)c3nn(-c4ccc(C)cc4)c(=O)n(C)c3=O)CC2)cc1,-10.7%,?,.,.,-1.2%
COc1ccc(/C(C)=N/Nc2nncc3ccccc23)cc1,.,.,-0.9%,-1.9,.
Cn1nnnc1SCCCNCc1cccc(OCc2ccccc2)c1,-0.7%,-1.5%,.,.,-10.8%
CC(C)c1cc(=O)n2[nH]c(N)nc2n1,-5.6%,4.6%,79.4µM*,-2.5,7.2%
COc1ccc(NC(=O)c2cc(S(=O)(=O)N(Cc3ccccc3)c3ccccc3)ccc2Cl)cn1,1.8%,-6.6%,4.2%,-44.0*,-15.8%
COc1cc2c(cc1NC(=O)Nc1ccc(F)cc1)oc1ccccc12,-1.6%,-8.0%,?,1.6,6.31µM*[quencher]
O=S(=O)(Nc1nc2c(s1)CCCC2)c1ccc2ccccc2c1,-10.4%,-2.9%,14.7%,7.2,-25.6%
COC(=O)CCC(NC(=O)c1cc(-c2ccc3c(c2)OCCO3)oc1C)C(=O)OC (centres undefined),-18.4%,12.7%,35.5µM*,1.4,-11.0%
Cc1cc(O)c(C(C)C)cc1NC(=O)Nc1cccc2ccccc12,?,18.4%,-14.5%,0.2,25.1µM*[quencher]
COc1ccc(-c2noc(CSc3nc(-c4ccccc4)cc(=O)[nH]3)n2)cc1OC,-6.5%,-4.8%,35.5µM*,-1.1,-13.0%
CCCc1cc(-c2[nH]ncc2-c2ccc(C(=O)OCC)o2)c(O)cc1O,-14.4%,?,11.7%,-1.3,14.1µM*[quencher]
O=[N+]([O-])c1ccc(S(=O)(=O)c2ccccc2)nc1,.,.,50.1µM*,-13.2,.
COc1cc(C/C=C\c2ccccc2)c(OC)cc1O,20µM*,?,44.7µM*,-46.8*,?

# Source: PubChem (National Center for Advancing Translational Sciences (NCATS))
